# Measured values: PubChem BioAssay AID1159580 (chemical genetic matrix, 2015)
# About 2,000 (36%) of roughly 5,500 compounds were called active. Roughly 18% stayed inconclusive and do not appear here. The list shows a part of the results. Unmarked numbers belong to inactive results. Cut-off read from the data, not from the text of the source: active = normalized growth mostly below about 0.91 (no sharp cut-off); inconclusive = no clear call, values can overlap the other calls; inactive = mostly above about 0.92.
# Test: chemical genetic growth profiling, strain panel (AID 1159580);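 note: tested at 20 µM; growth read once vehicle control cultures reached saturation at 30 °C; 1 = growth at the plate median or of vehicle wells; lower values mean less growth of the strain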
# Details: growth OD
smiles,measurement,setting,value
CCC(C)(C)C(=O)O[C@H]1C[C@@H](C)C=C2C=C[C@H](C)[C@H](CC[C@@H]3C[C@@H](O)CC(=O)O3)[C@H]21,normalized growth,"S. cerevisiae deletion strains, locus YJR075W, strain HOC1, hits give low values",1
same,normalized growth,"S. cerevisiae deletion strains, locus YKL009W, strain mrt4, hits give low values",0.93
same,normalized growth,"S. cerevisiae deletion strains, locus YKL068W, hits give low values",1.03
same,normalized growth,"S. cerevisiae deletion strains, locus YKL085W, strain MDH1 (second series), hits give low values",1.02
same,normalized growth,"S. cerevisiae deletion strains, locus YKL085W, strain MDH1, hits give low values",1.02
same,normalized growth,"S. cerevisiae deletion strains, locus YKL160W, strain elf1, hits give low values",0.949
same,normalized growth,"S. cerevisiae deletion strains, locus YKL190W, strain CNB1, hits give low values",1.01
same,normalized growth,"S. cerevisiae deletion strains, locus YKR001C, strain vps1, hits give low values",1.01
same,normalized growth,"S. cerevisiae deletion strains, locus YKR026C, strain gcn3, hits give low values",1.01
same,normalized growth,"S. cerevisiae deletion strains, locus YKR091W, strain srl3, hits give low values",1.02
same,normalized growth,"S. cerevisiae deletion strains, locus YLL001W, strain dnm1, hits give low values",1
same,normalized growth,"S. cerevisiae deletion strains, locus YLL026W, hits give low values",0.981
same,normalized growth,"S. cerevisiae deletion strains, locus YLL041C, strain sdh2, hits give low values",1.01
same,normalized growth,"S. cerevisiae deletion strains, locus YLR027C, strain aat2, hits give low values",0.976
same,normalized growth,"S. cerevisiae deletion strains, locus YLR039C, strain RIC1, hits give low values",1.1
same,normalized growth,"S. cerevisiae deletion strains, locus YLR058C, strain SHM2, hits give low values",1.02
same,normalized growth,"S. cerevisiae deletion strains, locus YLR102C, strain apc9, hits give low values",1.04
same,normalized growth,"S. cerevisiae deletion strains, locus YLR113W, strain HOG1, hits give low values",1.04
same,normalized growth,"S. cerevisiae deletion strains, locus YLR221C, strain rsa3, hits give low values",0.909
same,normalized growth,"S. cerevisiae deletion strains, locus YLR258W, strain gsy2, hits give low values",0.927
same,normalized growth,"S. cerevisiae deletion strains, locus YLR262C, strain YPT6 (second series), hits give low values",1.05
same,normalized growth,"S. cerevisiae deletion strains, locus YLR262C, strain YPT6, hits give low values",0.58
same,normalized growth,"S. cerevisiae deletion strains, locus YLR268W, strain sec22, hits give low values",0.993
same,normalized growth,"S. cerevisiae deletion strains, locus YLR320W, strain mms22, hits give low values",0.855 (active)
same,normalized growth,"S. cerevisiae deletion strains, locus YLR330W, strain CHS5, hits give low values",1
same,normalized growth,"S. cerevisiae deletion strains, locus YLR342W, strain FKS1 (second series), hits give low values",1.01
same,normalized growth,"S. cerevisiae deletion strains, locus YLR342W, strain FKS1, hits give low values",1
same,normalized growth,"S. cerevisiae deletion strains, locus YLR357W, strain rsc2, hits give low values",1.01
same,normalized growth,"S. cerevisiae deletion strains, locus YLR370C, strain arc18, hits give low values",1.01
same,normalized growth,"S. cerevisiae deletion strains, locus YLR371W, strain rom2, hits give low values",1.04
same,normalized growth,"S. cerevisiae deletion strains, locus YLR384C, strain iki3, hits give low values",0.978
same,normalized growth,"S. cerevisiae deletion strains, locus YLR418C, strain cdc73, hits give low values",0.856
same,normalized growth,"S. cerevisiae deletion strains, locus YML016C, strain PPZ1, hits give low values",1.02
same,normalized growth,"S. cerevisiae deletion strains, locus YML032C, strain rad52, hits give low values",1.02
same,normalized growth,"S. cerevisiae deletion strains, locus YML120C, strain ndi1, hits give low values",0.987
same,normalized growth,"S. cerevisiae deletion strains, locus YML124C, strain tub3, hits give low values",1.04
same,normalized growth,"S. cerevisiae deletion strains, locus YMR058W, strain fet3, hits give low values",0.977
same,normalized growth,"S. cerevisiae deletion strains, locus YMR078C, strain ctf18, hits give low values",1.04
same,normalized growth,"S. cerevisiae deletion strains, locus YMR125W, strain sto1, hits give low values",0.97
same,normalized growth,"S. cerevisiae deletion strains, locus YMR129W, hits give low values",1.02
same,normalized growth,"S. cerevisiae deletion strains, locus YMR205C, strain PFK2, hits give low values",0.978
same,normalized growth,"S. cerevisiae deletion strains, locus YMR223W, strain ubp8, hits give low values",0.991
same,normalized growth,"S. cerevisiae deletion strains, locus YMR231W, strain pep5, hits give low values",1
same,normalized growth,"S. cerevisiae deletion strains, locus YMR263W, strain SAP30, hits give low values",0.99
same,normalized growth,"S. cerevisiae deletion strains, locus YMR307W, strain GAS1, hits give low values",0.554 (active)
same,normalized growth,"S. cerevisiae deletion strains, locus YNL067W, strain RPL9B, hits give low values",0.998
same,normalized growth,"S. cerevisiae deletion strains, locus YNL071W, strain lat1, hits give low values",0.834 (active)
same,normalized growth,"S. cerevisiae deletion strains, locus YNL128W, strain TEP1, hits give low values",0.979
same,normalized growth,"S. cerevisiae deletion strains, locus YNL153C, strain GIM3, hits give low values",0.986
same,normalized growth,"S. cerevisiae deletion strains, locus YNL183C, strain NPR1, hits give low values",0.897
same,normalized growth,"S. cerevisiae deletion strains, locus YNL209W, strain ssb2, hits give low values",0.88 (active)
same,normalized growth,"S. cerevisiae deletion strains, locus YNL233W, strain BNI4, hits give low values",0.947
same,normalized growth,"S. cerevisiae deletion strains, locus YNL248C, strain rpa49, hits give low values",0.932
same,normalized growth,"S. cerevisiae deletion strains, locus YNL250W, strain rad50, hits give low values",0.988
same,normalized growth,"S. cerevisiae deletion strains, locus YNL271C, strain bni1, hits give low values",1.01
same,normalized growth,"S. cerevisiae deletion strains, locus YNL298W, strain CLA4, hits give low values",1.03
same,normalized growth,"S. cerevisiae deletion strains, locus YNL307C, strain MCK1, hits give low values",0.942
same,normalized growth,"S. cerevisiae deletion strains, locus YNL322C, strain KRE1 (second series), hits give low values",1.07
same,normalized growth,"S. cerevisiae deletion strains, locus YNL322C, strain KRE1, hits give low values",1.01
same,normalized growth,"S. cerevisiae deletion strains, locus YNR049C, strain mso1, hits give low values",1.02
same,normalized growth,"S. cerevisiae deletion strains, locus YNR052C, strain pop2, hits give low values",0.911 (active)
same,normalized growth,"S. cerevisiae deletion strains, locus YOL006C, strain TOP1, hits give low values",0.909
same,normalized growth,"S. cerevisiae deletion strains, locus YOL012C, strain htz1",1.29
same,normalized growth,"S. cerevisiae deletion strains, locus YOL147C, strain pex11, hits give low values",1.04
same,normalized growth,"S. cerevisiae deletion strains, locus YOR001W, strain rrp6, hits give low values",1.01
same,normalized growth,"S. cerevisiae deletion strains, locus YOR061W, strain CKA2, hits give low values",1.01
same,normalized growth,"S. cerevisiae deletion strains, locus YOR069W, strain VPS5, hits give low values",0.998
same,normalized growth,"S. cerevisiae deletion strains, locus YOR070C, strain gyp1, hits give low values",0.845 (active)
same,normalized growth,"S. cerevisiae deletion strains, locus YOR080W, strain dia2, hits give low values",0.971
same,normalized growth,"S. cerevisiae deletion strains, locus YOR083W, strain WHI5, hits give low values",0.981
same,normalized growth,"S. cerevisiae deletion strains, locus YOR106W, strain vam3, hits give low values",0.931
same,normalized growth,"S. cerevisiae deletion strains, locus YOR136W, strain idh2, hits give low values",1.01
same,normalized growth,"S. cerevisiae deletion strains, locus YOR144C, strain elg1, hits give low values",1.03
same,normalized growth,"S. cerevisiae deletion strains, locus YOR184W, strain ser1, hits give low values",0.944
same,normalized growth,"S. cerevisiae deletion strains, locus YOR231W, strain MKK1, hits give low values",0.956
same,normalized growth,"S. cerevisiae deletion strains, locus YOR265W, strain rbl2, hits give low values",0.922 (active)
same,normalized growth,"S. cerevisiae deletion strains, locus YOR270C, strain vph1, hits give low values",0.57 (active)
same,normalized growth,"S. cerevisiae deletion strains, locus YOR290C, strain snf2, hits give low values",0.991
same,normalized growth,"S. cerevisiae deletion strains, locus YOR316C, strain cot1, hits give low values",1.03
same,normalized growth,"S. cerevisiae deletion strains, locus YPL051W, strain arl3, hits give low values",0.946
same,normalized growth,"S. cerevisiae deletion strains, locus YPL055C, strain LGE1, hits give low values",0.926
same,normalized growth,"S. cerevisiae deletion strains, locus YPL078C, strain atp4, hits give low values",0.983
same,normalized growth,"S. cerevisiae deletion strains, locus YPL106C, strain sse1, hits give low values",1.15 [resistant] (active)
same,normalized growth,"S. cerevisiae deletion strains, locus YPL240C, strain hsp82, hits give low values",0.997
same,normalized growth,"S. cerevisiae deletion strains, locus YPL241C, strain CIN2, hits give low values",1
same,normalized growth,"S. cerevisiae deletion strains, locus YPL256C, strain CLN2, hits give low values",1.02
same,normalized growth,"S. cerevisiae deletion strains, locus YPR119W, strain clb2, hits give low values",1.04
same,normalized growth,"S. cerevisiae deletion strains, locus YPR141C, strain kar3, hits give low values",1.02
same,normalized growth,"S. cerevisiae deletion strains, locus YPR163C, strain tif3, hits give low values",1.01
same,normalized growth,"S. cerevisiae deletion strains, locus YPR167C, strain met16, hits give low values",1.03
same,normalized growth,"S. cerevisiae deletion strains, strain wtn01, hits give low values",1.03
same,normalized growth,"S. cerevisiae strains, strain wild type, hits give low values",0.997
